In PubChem BioAssay (NCATS) one finds Potency data, which are given here for six compounds.

Results filed as inconclusive are left out. Activity calls are given as the source filed them. Unless noted, calls come from the whole dose curve; as a rule, active = well fitted curve in the direction sought with a large enough effect; inconclusive = small, poorly fitted or top-dose-only effect, or another doubt; inactive = no such curve, though single readings can be large; an effect the other way counts as inactive or inconclusive.

Assay [1] is described as follows: qHTS for Inhibitors of the Functional Ribonucleoprotein Complex (vRNP) of Lymphocytic Choriomeningitis Arenaviruses (LCMV): Viability assay - alamar blue signal for LCMV Primary Screen (AID 1347085; calls by dose curve; tested in HEK293 reporter line; note: nearly all actives have a fitted effect of over 80% in size; note: potency is the fitted concentration of half-maximal effect). The conditions noted are these: alamar blue viability counter-screen, LCMV vRNP screen cells; series mostly up to 57.5 µM. Background: qHTS replaces the single test concentration by a dilution series.

Assay [2] has as its target Nucleoprotein (Lymphocytic choriomeningitis virus (strain Armstrong)) (UniProt P09992). Briefly: qHTS for Inhibitors of the Functional Ribonucleoprotein Complex (vRNP) of Lymphocytic Choriomeningitis Arenaviruses (LCMV): LCMV Primary Screen - GLuc reporter signal (AID 1347086; calls by dose curve; note: nearly all actives have a fitted effect of over 70% in size; note: potency is the fitted concentration of half-maximal effect). The note with it: LCMV minigenome vRNP cell assay, Gaussia luciferase reporter; series mostly up to 57.5 µM.

Assay [3] is described as follows: qHTS of pediatric cancer cell lines to identify multiple opportunities for drug repurposing: Primary screen for TC32 cells (AID 1347089). Note: nearly all actives have a fitted effect of over 60% in size. The note with it: TC32 Ewing sarcoma viability, CellTiter-Glo luminescence, 48 h; series mostly up to 45.8 µM. The method in brief: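 Luminescent CellTiter-Glo read-out of metabolically active TC32 cells after 48 h compound exposure. Primary: MIPE 11-point, 0.78 nM–46 µM; NPC 8-point, 0.59 nM–46 µM. Confirmatory: 11-point dilutions.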

Assay [4] is described as follows: qHTS of pediatric cancer cell lines to identify multiple opportunities for drug repurposing: Primary screen for DAOY cells (AID 1347090). Note: nearly all actives have a fitted effect of over 55% in size. Note: potency is the fitted concentration of half-maximal effect. The conditions noted are these: DAOY medulloblastoma viability, CellTiter-Glo luminescence, 48 h; series mostly up to 46 µM. The essentials:
(§1)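 Cell viability, CellTiter-Glo luminescence; 500-1,000 cells/well, 8- or 11-point titration, 48 h compound exposure at 37 degrees C, 5% CO2. Controls: DMSO neutral, bortezomib 2.3 µM final as positive.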

Assay [5] in a line: qHTS of pediatric cancer cell lines to identify multiple opportunities for drug repurposing: Primary screen for SJ-GBM2 cells (AID 1347091). Note: potency is the fitted concentration of half-maximal effect. The note with it: SJ-GBM2 viability, CellTiter-Glo luminescence, 48 h; series mostly up to 46 µM. The essentials: as §1
Assay [6] in a line: qHTS of pediatric cancer cell lines to identify multiple opportunities for drug repurposing: Primary screen for A673 cells (AID 1347092). Note: nearly all actives have a fitted effect of over 45% in size. Note: potency is the fitted concentration of half-maximal effect. The note with it: A673 Ewing sarcoma viability, CellTiter-Glo ATP luminescence, 48 h; series mostly up to 46 µM. The method in brief: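 A673 cells (500-1,000 cells/well in growth media) were pre-incubated 5 h at 37 degrees C, then exposed to compounds for 48 h. Viability was read as CellTiter-Glo luminescence; concentration-response curves came directly from the primary screen.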

Assay [7] can be described thus: qHTS of pediatric cancer cell lines to identify multiple opportunities for drug repurposing: Primary screen for SK-N-MC cells (AID 1347093). Note: potency is the fitted concentration of half-maximal effect. The conditions noted are these: SK-N-MC viability, CellTiter-Glo luminescence, 48 h; series mostly up to 46 µM. The method in brief:
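Metabolically active cells were quantified by ATP-dependent luminescence (CellTiter-Glo, 15 min at room temperature) following 48 h treatment. Cells had been plated at 500-1,000 per well and settled for 5 h beforehand.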

The nature of assay [8]: qHTS of pediatric cancer cell lines to identify multiple opportunities for drug repurposing: Primary screen for BT-37 cells (AID 1347094). Note: potency is the fitted concentration of half-maximal effect. The conditions noted are these: BT-37 viability, CellTiter-Glo luminescence, 48 h; series mostly up to 57.3 µM. The method in brief: (§2)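 Plated cells (500-1,000 per well, growth media) were allowed to settle for 5 hours, treated with compound dilutions for 48 hours, then lysed with CellTiter-Glo for 15 min at room temperature before luminescence reading.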

A short description of assay [9]: qHTS of pediatric cancer cell lines to identify multiple opportunities for drug repurposing: Primary screen for U-2 OS cells (AID 1347096). Note: nearly all actives have a fitted effect of over 50% in size. The conditions noted are these: U-2 OS viability, CellTiter-Glo luminescence, 48 h; series mostly up to 46 µM. The essentials: (§3)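 Cells (500-1,000/well) rested 5 h, then received compounds for 48 h; metabolically active cells were measured by CellTiter-Glo luminescence. Final concentrations spanned up to 46 µM (MIPE, 11-point) or 0.59 nM-46 µM (NPC, 8-point) in primary screens, 11-point in follow-ups.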

Assay [10] is described as follows: qHTS of pediatric cancer cell lines to identify multiple opportunities for drug repurposing: Primary screen for Saos-2 cells (AID 1347097). Note: nearly all actives have a fitted effect of over 40% in size. Note: potency is the fitted concentration of half-maximal effect. The note with it: Saos-2 viability, CellTiter-Glo ATP luminescence, 48 h; series mostly up to 46 µM. The method in brief:
as §2

The nature of assay [11]: qHTS of pediatric cancer cell lines to identify multiple opportunities for drug repurposing: Primary screen for SK-N-SH cells (AID 1347098). Note: nearly all actives have a fitted effect of over 65% in size. The note with it: SK-N-SH viability, CellTiter-Glo luminescence, 48 h; series mostly up to 57 µM. The method in brief:
as §3

Assay [12] can be described thus: qHTS of pediatric cancer cell lines to identify multiple opportunities for drug repurposing: Primary screen for NB1643 cells (AID 1347099). Note: nearly all actives have a fitted effect of over 50% in size. Note: potency is the fitted concentration of half-maximal effect. The conditions noted are these: NB1643 neuroblastoma viability, CellTiter-Glo luminescence, 48 h; series mostly up to 46 µM. The essentials:
as §2

Assay [13] is described as follows: qHTS of pediatric cancer cell lines to identify multiple opportunities for drug repurposing: Primary screen for LAN-5 cells (AID 1347100). Note: potency is the fitted concentration of half-maximal effect. The note with it: LAN-5 neuroblastoma viability, CellTiter-Glo luminescence, 48 h; series mostly up to 46 µM. The essentials: as §3
Assay [14] in a line: qHTS of pediatric cancer cell lines to identify multiple opportunities for drug repurposing: Primary screen for BT-12 cells (AID 1347101). Note: nearly all actives have a fitted effect of over 25% in size. Note: potency is the fitted concentration of half-maximal effect. The conditions noted are these: BT-12 viability, CellTiter-Glo luminescence, 48 h; series mostly up to 57.3 µM. The method in brief: as §3
A short description of assay [15]: qHTS of pediatric cancer cell lines to identify multiple opportunities for drug repurposing: Primary screen for Rh18 cells (AID 1347102). Note: nearly all actives have a fitted effect of over 65% in size. The note with it: Rh18 rhabdomyosarcoma viability, CellTiter-Glo luminescence, 48 h; series mostly up to 46 µM. The method in brief: as §3
The nature of assay [16]: qHTS of pediatric cancer cell lines to identify multiple opportunities for drug repurposing: Primary screen for OHS-50 cells (AID 1347103). Note: nearly all actives have a fitted effect of over 40% in size. Note: potency is the fitted concentration of half-maximal effect. The note with it: OHS-50 osteosarcoma viability, CellTiter-Glo luminescence, 48 h; series mostly up to 57.3 µM. The method in brief: as §3
A short description of assay [17]: qHTS of pediatric cancer cell lines to identify multiple opportunities for drug repurposing: Primary screen for RD cells (AID 1347104). Note: nearly all actives have a fitted effect of over 55% in size. Note: potency is the fitted concentration of half-maximal effect. The note with it: RD rhabdomyosarcoma viability, CellTiter-Glo luminescence, 48 h; series mostly up to 46 µM. The method in brief: as §2
Assay [18] can be described thus: qHTS of pediatric cancer cell lines to identify multiple opportunities for drug repurposing: Primary screen for MG 63 (6-TG R) cells (AID 1347105). Note: nearly all actives have a fitted effect of over 50% in size. The conditions noted are these: MG 63 (6-TG R) viability, CellTiter-Glo, 48 h; series mostly up to 46 µM. The essentials:
as §2

Assay [19] in a line: qHTS of pediatric cancer cell lines to identify multiple opportunities for drug repurposing: Primary screen for control Hh wild type fibroblast cells (AID 1347106).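 Note: a drop in luminescence marks cytotoxicity and a rise apparent proliferation; nearly all actives have a fitted effect of over 55% in size.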 The note with it: Hh wild-type fibroblast viability, CellTiter-Glo luminescence, 48 h; series mostly up to 46 µM. The essentials: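 Viability after 48 h compound treatment at 37C, 500-1,000 cells/well, read as ATP luminescence with CellTiter-Glo. Primary screens used 11-point (MIPE, 0.78 nM-46 µM) or 8-point (NPC, 0.59 nM-46 µM) final concentrations; follow-up screens used 11-point dilutions.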

The nature of assay [20]: qHTS of pediatric cancer cell lines to identify multiple opportunities for drug repurposing: Primary screen for NB-EBc1 cells (AID 1347095). The note with it: NB-EBc1 neuroblastoma viability, CellTiter-Glo luminescence, 48 h; series mostly up to 46 µM. The essentials:
as §2

Nucleoprotein (Lymphocytic choriomeningitis virus (strain Armstrong)), sequence (P09992 whole entry, looked up): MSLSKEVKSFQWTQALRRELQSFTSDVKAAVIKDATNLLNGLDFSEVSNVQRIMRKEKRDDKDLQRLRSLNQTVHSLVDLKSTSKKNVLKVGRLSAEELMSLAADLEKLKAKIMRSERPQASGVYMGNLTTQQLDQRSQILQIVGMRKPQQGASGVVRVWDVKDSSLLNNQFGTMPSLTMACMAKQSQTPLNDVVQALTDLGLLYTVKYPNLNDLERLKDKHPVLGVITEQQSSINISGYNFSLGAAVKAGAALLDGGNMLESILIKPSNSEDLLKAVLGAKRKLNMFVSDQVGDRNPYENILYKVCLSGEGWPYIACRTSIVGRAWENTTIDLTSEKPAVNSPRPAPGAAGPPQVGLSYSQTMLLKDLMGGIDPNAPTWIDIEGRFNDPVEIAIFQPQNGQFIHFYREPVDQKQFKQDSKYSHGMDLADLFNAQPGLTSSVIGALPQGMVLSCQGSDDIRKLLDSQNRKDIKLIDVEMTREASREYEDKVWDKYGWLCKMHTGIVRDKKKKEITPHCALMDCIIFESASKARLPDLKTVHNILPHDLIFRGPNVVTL

On to `CC(C)NCC(O)c1ccc([N+](=O)[O-])cc1` (stereo not given), for which the Potency result in assay [1], in assay [2], in assay [3], in [4], in [5] and in assay [6] was “inactive” each time. Moreover, the Potency entry in [7], in assay [8], in [9], in [10], in assay [11] and in assay [12] was “inactive” each time. For the same compound, the Potency entry in assay [13], in [14], in [15], in assay [16], in assay [17] and in assay [18] was “inactive” each time. Moreover, the Potency entry in assay [19] is “inactive”.
Take `C[C@]12CCC(=O)C(O)=C1CC[C@@H]1[C@H]3CCC(=O)[C@@]3(C)CC[C@@H]12`: the Potency result in assay [1], in assay [2], in [3], in assay [4], in [5] and in assay [6] was “inactive” each time. The Potency result in assay [7], in [8], in assay [20], in assay [9], in [11] and in assay [13] was “inactive” throughout. Further, the Potency result in assay [14], in [15], in assay [17], in assay [18] and in assay [19] was “inactive” each time.
In the case of `Cc1cc(O)ccc1Cl`, the Potency result in assay [1], in assay [2], in assay [3], in [4], in [5] and in assay [6] was “inactive” in each case. Moreover, the Potency result in assay [7], in assay [8], in [9], in assay [10], in assay [11] and in assay [12] was “inactive” throughout. Besides, the Potency result in [13], in assay [14], in assay [15], in assay [17], in assay [18] and in assay [19] was “inactive” throughout.
Consider `Nc1c(Cl)c(Cl)c(Cl)c(Cl)c1Cl`, for which the Potency result in assay [1], in [2], in assay [3], in [4], in [5] and in assay [6] was “inactive” each time. The Potency result in [7], in assay [8], in assay [9], in assay [10], in assay [11] and in assay [12] was “inactive” throughout. The Potency entry in assay [13], in [14], in assay [15], in assay [16], in assay [17] and in assay [18] was “inactive” in each case.
Take `N#C[C@H](O[C@@H]1O[C@H](CO[C@@H]2O[C@H](CO)[C@H](O)[C@H](O)[C@H]2O)[C@H](O)[C@H](O)[C@H]1O)c1ccccc1`: the Potency in assay [1] was 38.5 µM (active); in assay [2], 24.3 µM (active); in assay [4] it was 23.5 µM (active); in assay [5], 26.4 µM (active); in [6], 29.6 µM (active); in assay [7], 10.5 µM (active). Further, the Potency in [8] is 24.3 µM (active); in assay [10], 18.7 µM (active); in [12], 11.8 µM (active); in assay [13], 23.5 µM (active); in [14], 24.3 µM (active); in assay [16] it was 21.7 µM (active). Further, in [17], the Potency is 33.2 µM (active). In addition, the Potency entry in assay [3], in [9] and in assay [19] was “inactive” each time.
`CCCC[N+]1(C)[C@H]2CC(OC(=O)[C@H](CO)c3ccccc3)C[C@H]1[C@H]1O[C@H]12` (stereo not given in full): the Potency result in assay [1], in assay [2], in assay [3], in assay [4], in assay [5] and in assay [6] was “inactive” throughout. The Potency entry in [7], in [9], in assay [10], in assay [11], in assay [12] and in [13] was “inactive” in each case. Besides, the Potency result in [14], in [15], in assay [17], in assay [18] and in assay [19] was “inactive” throughout.
